# This is part of a sample that, as a whole, favours compounds with a hit. Of some 79,000 tested, about 15% had one in any assay. A number with no mark means an inactive call. Calls of active or inactive are those of the source. No stated cut-off is given here; in the data, active means growth inhibition above about 70%; inactive means the rest.
# How the values were obtained:
# [1] = NCI Yeast Anticancer Drug Screen. Data for the rad52 strain (AID 147);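 further: 0% = growth of vehicle-treated control cultures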; details: S. cerevisiae rad52 mutant growth inhibition, hits give high values
# Outline: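 Read-out: growth inhibition versus vehicle-treated controls. Cells were a DNA repair-deficient yeast strain treated with compounds.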
# [2] = NCI Yeast Anticancer Drug Screen. Data for the wt1 strain (AID 149);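 further: 0% = growth of vehicle-treated wt1 cultures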; details: S. cerevisiae wt1 strain (SPY 50644) growth inhibition, hits give high values
# Outline: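 Each compound is tested on wt1 yeast and the loss of growth versus vehicle gives the inhibition value.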
# [3] = NCI Yeast Anticancer Drug Screen. Data for the rad50EPP+ strain (AID 151);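 further: 0% = growth of vehicle-treated control cultures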; details: S. cerevisiae rad50 mutant strain, hits give high values
# Outline: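 Growth inhibition read against vehicle controls in rad50EPP+ yeast, a strain altered in DNA damage repair, after compound exposure.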
# [4] = NCI Yeast Anticancer Drug Screen. Data for the mgt1 strain (AID 153); details: S. cerevisiae mgt1 mutant growth inhibition, hits give high values
# Outline: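 mgt1 yeast grown with test compound; read-out is growth inhibition versus vehicle-treated cultures.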
# [5] = NCI Yeast Anticancer Drug Screen. Data for the rad50 strain (AID 155);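 further: 0% = growth of vehicle-only cultures of the same strain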; details: S. cerevisiae rad50 strain growth inhibition, hits give high values
# Outline: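 Vehicle-treated cultures provide the reference for the growth inhibition reported for compound-exposed, repair-deficient yeast.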
# [6] = NCI Yeast Anticancer Drug Screen. Data for the mec2-1 strain (AID 157); details: S. cerevisiae mec2-1 strain, hits give high values
# Outline: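 Yeast mec2-1 mutant treated with compound. Readout: growth inhibition vs vehicle controls.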
# [7] = NCI Yeast Anticancer Drug Screen. Data for the rad14 strain (AID 159);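 further: 0% = growth of vehicle-treated control cultures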; details: S. cerevisiae rad14 strain growth inhibition, hits give high values
# Outline: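 Inhibition of growth is reported for a repair-deficient yeast mutant following compound treatment, calculated relative to cultures that received vehicle.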
# [8] = NCI Yeast Anticancer Drug Screen. Data for the CLN2oe strain (AID 163);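 further: 0% = growth of vehicle-only control cultures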; details: S. cerevisiae CLN2oe strain, hits give high values
# Outline: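 Read-out: yeast growth inhibition, expressed relative to vehicle-only controls. The strain bears an engineered cell-cycle alteration.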
# [9] = NCI Yeast Anticancer Drug Screen. Data for the cln2 rad14 strain (AID 165);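 further: 0% = growth equal to vehicle treated cultures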; details: S. cerevisiae cln2 rad14 strain, hits give high values
# Outline: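 cln2 rad14 yeast strain; compound exposure; growth inhibition read vs vehicle controls.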
# [10] = NCI Yeast Anticancer Drug Screen. Data for the bub3 strain (AID 167); details: S. cerevisiae bub3 mutant strain, hits give high values
# Outline: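 Mutant yeast screening strain plus compound; vehicle-treated cultures serve as the 0% inhibition reference.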
# [11] = NCI Yeast Anticancer Drug Screen. Data for the mlh1 strain (AID 171);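 further: 0% = growth of vehicle-treated control cultures of the same strain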; details: S. cerevisiae mlh1 strain growth inhibition, hits give high values
# Outline: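 Read-out: growth inhibition versus vehicle controls. Strain: engineered yeast with a defined DNA repair or cell cycle defect, compound-treated.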
# [12] = NCI Yeast Anticancer Drug Screen. Data for the sgs1 strain (AID 173);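 further: 0% = growth of vehicle-only control cultures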; details: S. cerevisiae sgs1 mutant, hits give high values
# Outline: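 Read-out: yeast growth inhibition relative to vehicle controls, following compound exposure of a strain with a defined DNA repair/cell cycle alteration.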
# [13] = NCI Yeast Anticancer Drug Screen. Data for the mlh1 rad18 strain (AID 175); details: S. cerevisiae mlh1 rad18 strain growth inhibition, hits give high values
# Outline: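 Yeast w/ defined DNA-repair lesions; compound exposure; growth vs vehicle controls → % inhibition.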
# [14] = NCI Yeast Anticancer Drug Screen. Data for the rad18 strain (AID 177); details: S. cerevisiae rad18 mutant growth inhibition, hits give high values
# Outline: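 Readout: growth inhibition vs vehicle controls. Cells: genetically altered yeast strain, DNA repair defect.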
# [15] = NCI Yeast Anticancer Drug Screen. Data for the sgs1 mgt1 strain (AID 161);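 further: 0% = growth of cultures given vehicle only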; details: S. cerevisiae sgs1 mgt1 strain, hits give high values
# Outline: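 Genetically altered yeast, compound exposure, growth inhibition relative to vehicle.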
# [16] = NCI Yeast Anticancer Drug Screen. Data for the wt2 strain (AID 169); details: S. cerevisiae wt2 strain growth inhibition, hits give high values
# Outline: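 Read-out: growth inhibition versus vehicle-treated control cultures after compound exposure of the yeast strain.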
# [17] = at 5.0 µM (retest, dose inferred, filed as 0.5)
# [18] = at 50.0 µM (retest, dose inferred, filed as 5.0)
smiles,measurement,setting,value
C[C@]12CC[C@H](O)CC1=CC[C@@H]1C2CC[C@]2(C)C(=O)NC(=O)CC12 (stereo not given in full),growth inhibition,[1]; at 1.2 µM,-27%
same,growth inhibition,[1]; at 3.7 µM,-23%
same,growth inhibition,[1]; at 11.0 µM,-17%
same,growth inhibition,[1]; at 33.0 µM,58%
same,growth inhibition,[1]; at 100.0 µM,85% (active)
same,growth inhibition,[2]; at 1.2 µM,-22%
same,growth inhibition,[2]; at 3.7 µM,-24%
same,growth inhibition,[2]; at 11.0 µM,-21%
same,growth inhibition,[2]; at 33.0 µM,55%
same,growth inhibition,[2]; at 100.0 µM,84% (active)
same,growth inhibition,[3]; at 1.2 µM,-33%
same,growth inhibition,[3]; at 3.7 µM,-19%
same,growth inhibition,[3]; at 11.0 µM,18%
same,growth inhibition,[3]; at 33.0 µM,74% (active)
same,growth inhibition,[3]; at 100.0 µM,93% (active)
same,growth inhibition,[4]; at 1.2 µM,-41%
same,growth inhibition,[4]; at 3.7 µM,-16%
same,growth inhibition,[4]; at 11.0 µM,79% (active)
same,growth inhibition,[4]; at 33.0 µM,94% (active)
same,growth inhibition,[4]; at 100.0 µM,96% (active)
same,growth inhibition,[5]; at 1.2 µM,-16%
same,growth inhibition,[5]; at 3.7 µM,-19%
same,growth inhibition,[5]; [17],-4%
same,growth inhibition,[5]; at 11.0 µM,-13%
same,growth inhibition,[5]; at 33.0 µM,53%
same,growth inhibition,[5]; [18],69%
same,growth inhibition,[5]; at 50.0 µM,82.4% (active)
same,growth inhibition,[5]; at 100.0 µM,88% (active)
same,growth inhibition,[6]; at 1.2 µM,-23%
same,growth inhibition,[6]; at 3.7 µM,-24%
same,growth inhibition,[6]; [17],-39%
same,growth inhibition,[6]; at 11.0 µM,-27%
same,growth inhibition,[6]; at 33.0 µM,14%
same,growth inhibition,[6]; [18],82% (active)
same,growth inhibition,[6]; at 50.0 µM,77.9% (active)
same,growth inhibition,[6]; at 100.0 µM,83% (active)
same,growth inhibition,[7]; at 1.2 µM,-50%
same,growth inhibition,[7]; at 3.7 µM,-50%
same,growth inhibition,[7]; at 11.0 µM,-38%
same,growth inhibition,[7]; at 33.0 µM,64%
same,growth inhibition,[7]; at 100.0 µM,87% (active)
same,growth inhibition,[8]; at 1.2 µM,-36%
same,growth inhibition,[8]; at 3.7 µM,-45%
same,growth inhibition,[8]; at 11.0 µM,-48%
same,growth inhibition,[8]; at 33.0 µM,67%
same,growth inhibition,[8]; at 100.0 µM,91% (active)
same,growth inhibition,[9]; [17],1%
same,growth inhibition,[9]; [18],80% (active)
same,growth inhibition,[9]; at 50.0 µM,84.7% (active)
same,growth inhibition,[10]; at 1.2 µM,-23%
same,growth inhibition,[10]; at 3.7 µM,-15%
same,growth inhibition,[10]; [17],-4%
same,growth inhibition,[10]; at 11.0 µM,-12%
same,growth inhibition,[10]; at 33.0 µM,60%
same,growth inhibition,[10]; [18],90% (active)
same,growth inhibition,[10]; at 50.0 µM,80% (active)
same,growth inhibition,[10]; at 100.0 µM,86% (active)
same,growth inhibition,[11]; at 1.2 µM,-33%
same,growth inhibition,[11]; at 3.7 µM,-3%
same,growth inhibition,[11]; at 11.0 µM,71% (active)
same,growth inhibition,[11]; at 33.0 µM,94% (active)
same,growth inhibition,[11]; at 100.0 µM,96% (active)
same,growth inhibition,[12]; at 1.2 µM,17%
same,growth inhibition,[12]; at 3.7 µM,45%
same,growth inhibition,[12]; at 11.0 µM,90% (active)
same,growth inhibition,[12]; at 33.0 µM,96% (active)
same,growth inhibition,[12]; at 100.0 µM,97% (active)
same,growth inhibition,[13]; [17],-25%
same,growth inhibition,[13]; [18],82% (active)
same,growth inhibition,[13]; at 50.0 µM,70.3% (active)
same,growth inhibition,[14]; at 1.2 µM,-27%
same,growth inhibition,[14]; at 3.7 µM,-29%
same,growth inhibition,[14]; at 11.0 µM,-23%
same,growth inhibition,[14]; at 33.0 µM,77% (active)
same,growth inhibition,[14]; at 100.0 µM,92% (active)
CCCCCCSc1ncnc2[nH]ncc12,growth inhibition,[1]; at 1.2 µM,-2%
same,growth inhibition,[1]; at 3.7 µM,-1%
same,growth inhibition,[1]; at 11.0 µM,0%
same,growth inhibition,[1]; at 33.0 µM,-1%
same,growth inhibition,[1]; at 100.0 µM,-1%
same,growth inhibition,[2]; at 1.2 µM,-1%
same,growth inhibition,[2]; at 3.7 µM,-2%
same,growth inhibition,[2]; at 11.0 µM,-3%
same,growth inhibition,[2]; at 33.0 µM,-63%
same,growth inhibition,[2]; at 100.0 µM,-5%
same,growth inhibition,[3]; at 1.2 µM,-2%
same,growth inhibition,[3]; at 3.7 µM,2%
same,growth inhibition,[3]; at 11.0 µM,10%
same,growth inhibition,[3]; at 33.0 µM,22%
same,growth inhibition,[3]; at 100.0 µM,12%
same,growth inhibition,[4]; at 1.2 µM,-2%
same,growth inhibition,[4]; at 3.7 µM,-1%
same,growth inhibition,[4]; at 11.0 µM,-2%
same,growth inhibition,[4]; at 33.0 µM,-3%
same,growth inhibition,[4]; at 100.0 µM,-4%
same,growth inhibition,[5]; at 1.2 µM,2%
same,growth inhibition,[5]; at 3.7 µM,4%
same,growth inhibition,[5]; [17],-1%
same,growth inhibition,[5]; at 11.0 µM,34%
same,growth inhibition,[5]; at 33.0 µM,4%
same,growth inhibition,[5]; [18],5%
same,growth inhibition,[5]; at 50.0 µM,79.4% (active)
same,growth inhibition,[5]; at 100.0 µM,5%
same,growth inhibition,[6]; at 1.2 µM,-3%
same,growth inhibition,[6]; at 3.7 µM,-2%
same,growth inhibition,[6]; [17],0%
same,growth inhibition,[6]; at 11.0 µM,0%
same,growth inhibition,[6]; at 33.0 µM,0%
same,growth inhibition,[6]; [18],6%
same,growth inhibition,[6]; at 50.0 µM,76.5% (active)
same,growth inhibition,[6]; at 100.0 µM,0%
same,growth inhibition,[7]; at 1.2 µM,-2%
same,growth inhibition,[7]; at 3.7 µM,1%
same,growth inhibition,[7]; at 11.0 µM,1%
same,growth inhibition,[7]; at 33.0 µM,5%
same,growth inhibition,[7]; at 100.0 µM,5%
same,growth inhibition,[15]; [17],-2%
same,growth inhibition,[15]; [18],0%
same,growth inhibition,[15]; at 50.0 µM,72.1% (active)
same,growth inhibition,[9]; [17],-5%
same,growth inhibition,[9]; [18],6%
same,growth inhibition,[9]; at 50.0 µM,18.9%
same,growth inhibition,[10]; at 1.2 µM,4%
same,growth inhibition,[10]; at 3.7 µM,7%
same,growth inhibition,[10]; [17],11%
same,growth inhibition,[10]; at 11.0 µM,9%
same,growth inhibition,[10]; at 33.0 µM,15%
same,growth inhibition,[10]; [18],54%
same,growth inhibition,[10]; at 50.0 µM,93% (active)
same,growth inhibition,[10]; at 100.0 µM,6%
same,growth inhibition,[16]; at 1.2 µM,-3%
same,growth inhibition,[16]; at 3.7 µM,6%
same,growth inhibition,[16]; at 11.0 µM,-3%
same,growth inhibition,[16]; at 33.0 µM,-3%
same,growth inhibition,[16]; at 100.0 µM,-3%
same,growth inhibition,[12]; at 1.2 µM,-3%
same,growth inhibition,[12]; at 3.7 µM,-3%
same,growth inhibition,[12]; at 11.0 µM,0%
same,growth inhibition,[12]; at 33.0 µM,1%
same,growth inhibition,[12]; at 100.0 µM,3%
same,growth inhibition,[14]; at 1.2 µM,-2%
same,growth inhibition,[14]; at 3.7 µM,1%
same,growth inhibition,[14]; at 11.0 µM,6%
same,growth inhibition,[14]; at 33.0 µM,1%
same,growth inhibition,[14]; at 100.0 µM,3%

# Reference: PubChem BioAssay (NCI)
